Results reported in ChEMBL document CHEMBL3988442, “University of Dundee, Small-Polar-MMV Screening Library” (2021).

Biological target: AMP-activated protein kinase, AMPK (Homo sapiens) (UniProt P54646+O43741+P54619+Q9UGJ0+Q9Y478+Q13131+Q9UGI9)
Experiment: AMP-dependent Kinase enzyme assay. An in vitro enzyme assay that detects ADP turnover that is directly proportional to AMPK activity. This uses naive AMPK that is activated during the assay with MK-8722
Format: functional
Design: scale not given: direction of the effect not stated beside the values
Conditions: 30 µM

| Compound | Percent Effect [%] |
| --- | --- |
| CCCC(=O)NC1CCCN(c2nc3ccccc3cc2CO)C1 (stereo unspecified) | 6.66 |
| CSc1nsc(NC(=O)N(C)Cc2ccc3c(c2)OCO3)n1 | 0.417 |
| CN(Cc1cc(Br)cs1)Cc1nnsc1Cl | 15.7 |
| Cc1nc2c(c(N[C@H](C(N)=O)C(C)C)n1)Cc1ccccc1OC2 | -25.7 |
| CCCN(CCC)C(=O)c1cnn(C)c1C | 3.84 |
| CN1CC(c2ccccc2)CC2(CCN(Cc3ncc[nH]3)CC2)C1 (stereo unspecified) | -6.61 |
| COCCC(=O)N1CCCC(CCC(=O)Nc2ccc(Cl)cc2)C1 (stereo unspecified) | 5.38 |
| COC[C@]1(O)CCN(c2cc(OC)ncn2)CC1(C)C | 20.7 |
| Cc1ccccc1C(=O)NC(C)CN1CCOC1=O (stereo unspecified) | 14.9 |
| Cc1ccc(C(CNC(=O)c2cc(=O)c3ccccc3[nH]2)N(C)C)cc1 (stereo unspecified) | 6.26 |
| CC(NCc1cnc(N2CCOCC2)s1)c1ccc(Cl)s1 (stereo unspecified) | 9.15 |
| N#Cc1cccnc1N1CCC(Nc2ccccc2)C1 (stereo unspecified) | 4.61 |
| Cc1cc(=O)n2nc(Oc3cccc(C(N)=O)c3)sc2n1 | -11.1 |
| CCCOc1cc(CNC(=O)Nc2ccc(C)cc2)ccn1 | 1.3 |
| CCN(CC)CCNCc1cc(O)c2cc(C)ccc2n1 | 0.484 |
| OCCOCCNCC1(c2ccc(F)cc2)CCOC1 (stereo unspecified) | -5.55 |
| Cc1cccc(C)c1NC(=O)NCC1CCCN(C2CCOCC2)C1 (stereo unspecified) | 5.67 |
| Cc1ccccc1C(=O)NC[C@@H]1CCN(C(=O)c2cscn2)C[C@H]1O | 1.22 |
| CCOCCC(=O)NCC1CCCO1 (stereo unspecified) | 0.034 |
| Cc1noc(CN(C)c2nc(-c3ccco3)nc3c2CCN(C)CC3)n1 | 3.37 |
| Cc1nn(C)c(C)c1C1COCCN1C(=O)CC(C)(C)C (stereo unspecified) | -3.31 |
